# Bioassay records: PubChem, National Center for Advancing Translational Sciences (NCATS)
# HT1080 IDH1KD tx – kills HT-1080 cells with IDH1 knockdown | HT-1080 IDH1 knockdown viability, ATP luminescence, 48 h | Potency, µM (highest dose often 46.1 µM), without a hit: at the highest dose activity, negative = toxicity, usual class: cytotoxic | actives 2% (n = 360,000) | AID 686971;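 further: potency means the concentration at half of the fitted maximal effect; 0% = DMSO wells and -100% = cell-free medium wells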
#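 HT-1080-IDH1KD cells (IDH1 knocked down), 750/well in RPMI with 5% FBS, treated with compound 48 h at 37 degrees C. Viability by CellTiter-Glo luminescence, normalised to DMSO and no-cell wells; concentration-response curves classed.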
# HT1080-NT tox – kills 2HG-producing HT-1080-NT fibrosarcoma cells | HT-1080-NT fibrosarcoma viability, CellTiter-Glo ATP luminescence, 48 h | Potency, µM (doses to about 46.1 µM), without a hit: at the top dose activity, negative = less viability, hits mostly cytotoxic | actives 1.6% (n = 360,000) | AID 686970;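 further: NT is the 2HG producing partner of a matched IDH1 knockdown line; potency means the concentration at half of the fitted maximal effect; 0% = DMSO-treated cells and -100% = media-only wells without cells; nearly all actives have a fitted effect of over 55% in size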
#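 Toxicity toward the 2HG-producing NT line was scored as %Activity, normalised to DMSO and no-cell wells, from CellTiter-Glo luminescence after 48 hours' treatment.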
# DT40 TDP1 no CPT – qHTS for Inhibitors of human tyrosyl-DNA phosphodiesterase 1 (TDP1): qHTS in cells in absence of CPT; AID 686978, 2013; DT40 Tdp1-/- hTDP1 cells, no CPT, ATP luminescence, 48 h; actives 15% (n = 420,000); Potency, µM (series often up to 46.2 µM), without a hit: at the top dose activity change, negative = growth inhibition, most hits filed as inhibitors; further: potency means the concentration at half of the fitted maximal effect; nearly all actives have a fitted effect of over 55% in size
#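 A cellular qHTS used chicken DT40 cells lacking endogenous Tdp1 but carrying stably transfected human TDP1. Compounds were applied without camptothecin, and cell growth kinetics were judged by ATP-dependent luminescence after ≥48 hr.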
# TDP1 cell CPT – growth inhibition of DT40 Tdp1-/-;hTDP1 cells with camptothecin (screen for TDP1 inhibitors) | Potency, µM (highest dose often 46.2 µM), for the others: at the highest dose activity change, negative = growth inhibition, most hits filed as inhibitors | chicken DT40 Tdp1-/-;hTDP1 cells + 20 nM CPT, ATP luminescence, 48 h | actives 12% (n = 420,000); further: potency means the concentration at half of the fitted maximal effect; nearly all actives have a fitted effect of over 55% in size
#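 Cell growth measured by CellTiter-Glo luminescence after a minimum 48 h, 37 C compound exposure with 20 nM CPT in Tdp1-knockout DT40 cells stably expressing hTDP1, seeded 400/well; qHTS titration format.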
# IL-1B inflam inh – blocks inflammasome-driven IL-1 beta release; THP-1 LPS/ATP IL-1B secretion, AlphaLISA, 16 h; hits give low values; activity change, % at 57.5 µM; actives 4.7% (n = 360,000); AID 743279; in the data active means activity change below about -50%; inconclusive means mostly about -30% to -49%
#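 THP-1 cells pretreated 1 hr with compounds (up to 57.5 uM final), then stimulated with LPS (250 ng/mL final) plus ATP (1.25 mM final); secreted IL-1B measured by AlphaLISA after 16 hr, decreased signal indicating inhibition.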
# Active calls of the source: *; ? = inconclusive; / = not tested or not shown; [ ] = another dose, or the depositor's remark. Compounds with a hit are over-represented: about 19% of the library has one in this group of screens. Unless noted, the call rests on the fitted dose curve; in most records, active means well fitted curve in the direction sought with a large enough effect; inconclusive means small, poorly fitted or top-dose-only effect, or another doubt; inactive means no such curve, though single readings can be large; an effect the other way counts as inactive or inconclusive. Unless noted, on the % scale 0 is the no-effect control and ±100 the full control effect.
SMILES,HT1080 IDH1KD tx,HT1080-NT tox,DT40 TDP1 no CPT,TDP1 cell CPT,IL-1B inflam inh
COc1ccccc1NC(=O)c1ccc(COc2ccccc2OC)o1,4%,-2%,-24%,-16%,-2
O=C(c1ccc2oc(CCc3ccccc3)nc2c1)N1CC[C@H](O)C1,0%,-3%,3%,-2%,2
Cc1ccc2nc(-c3cccc(Br)c3)c(Cc3ccccc3C(F)(F)F)n2c1,4%,5%,?,-29%,50
Cc1ccc(S(=O)(=O)N2C[C@@H]3[C@H]4CC[C@H](C4)[C@@H]3[C@@H](C)C2CC(=O)c2ccccc2)cc1 (some centres not stated),-5%,?,23µM*,?,-2
COc1ccccc1[C@H]1C(c2ccc(F)cc2)=NN(c2ccccc2)[C@@H]1CO,?,-19%,?,18µM*,-13
Nc1nc(NCCCN2CCOCC2)nc(Nc2ccccc2F)c1[N+](=O)[O-],-1%,0%,16µM*,-11%,-57*
COc1cc(NC(=O)COCc2cc(-c3ccc(F)cc3)on2)cc(OC)c1OC,/,/,9.2µM*,13µM*,/
Cc1cc(C)cc(NC(=O)c2cc(S(=O)(=O)N3CCCC3)cn2C)c1,-5%,-9%,-12%,-12%,?
COCCCNC(=O)C[C@@H]1C[C@@]2(C(=O)OC)CCCCC=C2N(Cc2ccco2)C1=O,7%,2%,0%,1%,10
CC(C)CCNC(=O)c1onc(CSc2ccccn2)c1C(=O)NCCC(C)C,-13%,-10%,?,?,1
O=C(NCc1ccccc1)c1nc(S(=O)(=O)Cc2ccc(F)cc2)ncc1Cl,/,/,1.5µM*,1.3µM*,/
O=C(O)/C=C/C(=O)Nc1ccc(OC(F)F)cc1,0%,-3%,-13%,2%,-3
O=C(/C=C/c1ccccc1Cl)N(c1ccccn1)C1CCCCC1,27%,?,16µM*,?,0
COc1ccccc1C(=O)NC(=S)N1CCCc2ccccc21,5%,-3%,?,?,3
COc1ccccc1Cc1c(-c2ccc(OC)c(OC)c2)nc2cc(C)c(Br)c(C)n12,-22%,?,?,?,-12
CS(=O)(=O)c1ccc(Nc2nc(C(N)Cc3ccc(Cl)cc3)cs2)cc1 (configuration not stated),?,15µM*,16µM*,12µM*,?
CCCS(=O)(=O)NCc1c(C)ncc2c1CCN(C(=O)c1cccc(C(F)(F)F)c1)C2,/,/,-9%,4%[9.04 µM],/
CCN(CC)S(=O)(=O)c1ccc(N/N=C(\C)c2ccc3c(c2)OCO3)c([N+](=O)[O-])c1,6%,-5%,15µM*,?,-9
CCN(CC(=O)NCc1ccc(F)cc1)C(=O)CCNS(=O)(=O)c1cccc(C)c1,3%,4%,0%,-25%,-15
Oc1ccccc1CN1CCCC(N2CCN(c3cccc(C(F)(F)F)c3)CC2)C1 (configuration not stated),-7%,-6%,?,18µM*,-29
CC(C)NC(=O)N(C)C[C@H]1Oc2c(NC(=O)Cc3ccccc3)cccc2C(=O)N([C@H](C)CO)C[C@@H]1C,-2%,-2%,-7%,-13%,19
COc1ccc(C)cc1S(=O)(=O)N(C)CC(=O)N1CCCCCC1,2%,-1%,-15%,-5%,-6
O=C1CC2(CCCC2)Oc2ccccc21,1%,-1%,5%,-6%,8
COc1ccc(/C=C/C(=O)OCC(=O)Nc2cc(C(F)(F)F)ccc2Cl)cc1,3%,13%,12µM*,?,-3
CN(Cc1cn[nH]c1-c1cc2ccccc2o1)CC1CCOCC1,-5%,-1%,-4%,-3%,-14
CCCn1c(=N)n(CC(=O)c2ccco2)c2ccccc21,-15%,8%,-19%,-24%,-18
